Screening data: PubChem, National Center for Advancing Translational Sciences (NCATS)
Sampled rows, rich in hits. Any-hit rate of the full collection: about 19%.
TDP1 cell noCPT: qHTS for Inhibitors of human tyrosyl-DNA phosphodiesterase 1 (TDP1): qHTS in cells in absence of CPT. DT40 Tdp1-/- hTDP1 cells, no CPT, ATP luminescence, 48 h. Potency, µM (doses to about 46.2 µM), without a hit: top-dose activity change, negative = growth inhibition, actives largely listed as inhibitors. 15% of 420,000 active; also: potency is read from the fitted curve at half-maximal effect; % is scaled to controls: 0 for no effect and ±100 for the full control effect; nearly all actives have a fitted effect of over 55% in size
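Chicken DT40 Tdp1-/- cells stably complemented with human TDP1 were seeded at 400 cells/well with DMSO in place of 20 nM camptothecin. After compound pinning, cells grew at least 48 hr at 37 °C; viability read by CellTiter-Glo luminescence.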
S-ASM inh: inhibitors of human secretory acid sphingomyelinase | P17405 | 0.006% of 340,000 active | placental ASM, HMU-PC fluorogenic substrate, 60 min | Potency, µM (doses to about 57.5 µM), without a hit: top-dose activity change, negative = inhibition, actives largely listed as inhibitors; also: potency is read from the fitted curve at half-maximal effect
Target sequence (P17405 47-631 limits assumed): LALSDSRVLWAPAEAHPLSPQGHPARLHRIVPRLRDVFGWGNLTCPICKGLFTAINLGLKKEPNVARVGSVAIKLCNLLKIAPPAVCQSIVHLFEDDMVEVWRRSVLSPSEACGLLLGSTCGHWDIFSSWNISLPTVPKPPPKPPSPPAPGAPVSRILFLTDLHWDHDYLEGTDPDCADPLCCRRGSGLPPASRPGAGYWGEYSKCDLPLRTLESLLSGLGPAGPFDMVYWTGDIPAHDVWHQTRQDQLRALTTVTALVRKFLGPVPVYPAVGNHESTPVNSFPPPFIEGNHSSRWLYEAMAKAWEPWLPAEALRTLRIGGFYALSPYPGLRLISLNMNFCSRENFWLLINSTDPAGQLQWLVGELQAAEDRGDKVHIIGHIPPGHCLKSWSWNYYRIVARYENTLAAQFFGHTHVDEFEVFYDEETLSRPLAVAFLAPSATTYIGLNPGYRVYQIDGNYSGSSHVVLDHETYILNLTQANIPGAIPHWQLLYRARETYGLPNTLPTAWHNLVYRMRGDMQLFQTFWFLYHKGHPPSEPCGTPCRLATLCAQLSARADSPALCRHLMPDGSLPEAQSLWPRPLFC
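Human placenta-derived ASM preincubated with compound 10 min at room temperature, then reacted with 9 uM (final) fluorogenic HMU-PC substrate for 60 min at 37 C. Stop solution raises pH to 10; fluorescence read at Ex 386/Em 447 nm.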
IL-1B inflam inh: inflammasome signaling inhibition, IL-1 beta readout; activity change, % at 57.5 µM; THP-1 LPS/ATP IL-1B secretion, AlphaLISA, 16 h; hits give low values; 4.7% of 360,000 active; AID 743279; in the data active = activity change below about -50%; inconclusive = mostly about -30% to -49%; also: % is scaled to controls: 0 for no effect and ±100 for the full control effect
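THP-1 cells pretreated 1 hr with compounds (up to 57.5 uM final), then stimulated with LPS (250 ng/mL final) plus ATP (1.25 mM final); secreted IL-1B measured by AlphaLISA after 16 hr, decreased signal indicating inhibition.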
HepG2 tox: counter-screen for TGF-b inhibitors: cytotoxicity in HepG2 cells; HepG2 CAGA-GFP viability, ATP luminescence, 18 h; Potency, µM (titrated, usually from 46.1 µM), inactives show at the top dose activity change, negative = cytotoxicity, hits mostly cytotoxic; 0.76% of 410,000 active; AID 588856; also: potency is read from the fitted curve at half-maximal effect
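HepG2 CAGA-GFP cells (1000/well, DMEM with 1% FBS) received compound, then TGF-beta at 500 pg/mL final, and were incubated 18 hours at 37 degrees C. Viability was read by CellTiter-Glo luminescence. Media-only wells were set as complete cell-killing and DMSO as no toxicity.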
TDP1 cell CPT: DT40-hTDP1 cell growth loss with CPT; Potency, µM (highest dose often 46.2 µM), for inactives: top-dose activity change, negative = growth inhibition, most hits filed as inhibitors; chicken DT40 Tdp1-/-;hTDP1 cells + 20 nM CPT, ATP luminescence, 48 h; 12% of 420,000 active; AID 686979; also: potency is read from the fitted curve at half-maximal effect; % is scaled to controls: 0 for no effect and ±100 for the full control effect; nearly all actives have a fitted effect of over 55% in size
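Cell growth measured by CellTiter-Glo luminescence after a minimum 48 h, 37 C compound exposure with 20 nM CPT in Tdp1-knockout DT40 cells stably expressing hTDP1, seeded 400/well; qHTS titration format.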
TGFb inhibitor: blocks TGF-b signaling; HepG2 CAGA-GFP TGF-b/SMAD3 reporter, GFP fluorescence, 18 h; TGF-beta stimulated, 500 pg/mL final; 1.2% of 410,000 active; Potency, µM (doses to about 46.1 µM), inactives show at the top dose activity, negative = inhibition, hits mostly inhibitors; AID 588855; also: potency is read from the fitted curve at half-maximal effect; % is scaled to controls: 0 for no effect and ±100 for the full control effect; nearly all actives have a fitted effect of over 65% in size
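Inhibition of TGF-beta-driven CAGA-GFP reporter expression in HEPG2 cells is measured by cellular GFP fluorescence after 18 h stimulation with 500 pg/mL recombinant TGF-beta in 1% FBS medium at 37 degrees C.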
Active calls of the source: *; ? = inconclusive; . = not tested or not shown; [ ] = another dose, or the depositor's remark. Unless noted, calls follow the shape of the dose curve; as a rule, active = well fitted curve in the direction sought with a large enough effect; inconclusive = small, poorly fitted or top-dose-only effect, or another doubt; inactive = no such curve, though single readings can be large; an effect the other way counts as inactive or inconclusive.

SMILES	TDP1 cell noCPT	S-ASM inh	IL-1B inflam inh	HepG2 tox	TDP1 cell CPT	TGFb inhibitor
Cc1ccc2nc(/C(C#N)=C\c3ccc(Oc4ccc(C(F)(F)F)cc4[N+](=O)[O-])cc3)[nH]c2c1	10µM*	5%	1	-22%	?	?
Cc1cccc(Cn2nnc(C(=O)Nc3cc(C)ccc3C)c2N)c1	18µM*	.	.	-18%	29µM*	-14%
O=C(Nc1ccc(F)cc1)c1cccnc1	?	-1%	0	9%	9.2µM*	-4%
CCOC(=O)c1sc2ncnc(NCC(c3cccs3)N(C)C)c2c1C (configuration not stated)	?	3%	3	6%	29µM*	-3%
Cc1ccc(Cn2c(C)c(CNCCCc3ccccc3)c(C(=O)O)c2C)cc1	?	.	.	-17%	?	21%
C[C@@H]1CN([C@H](C)CO)C(=O)c2cc(NC(=O)C3CCCCC3)ccc2O[C@@H]1CN(C)Cc1ccc(C(F)(F)F)cc1	?	0%	?	-20%	?	?
CC(=O)c1cccc(NC(=O)C2Cc3c(-c4ccccc4Oc4ccccc4)ccnc3O2)c1 (configuration not stated)	16µM*	.	?	-11%	18µM*	-9%
COc1ccccc1/C=C/c1cncc(/C=C/c2ccccc2OC)c1	13µM*	.	.	-33%	?	-14%
Cc1cccc(NC(=S)N(CCN(C)C)Cc2cc3cc(C)cc(C)c3[nH]c2=O)c1	?	-5%	-3	-2%	?	2%
CN(CCc1ccccc1)C(C(=O)c1ccc2c(c1)OCO2)c1nnnn1-c1ccccc1NC(=O)OC(C)(C)C (configuration not stated)	16µM*	.	21	.	15µM*	.
COc1cc(-c2noc(C)c2C#CC2(N)CCCCC2)cc(OC)c1OC	?	-8%	-13	-14%	?	?
COC(=O)[C@@]12CCCCN1[C@H](c1ccc(-c3ccc(F)cc3)cc1)[C@H]1C(=O)N(C)C(=O)[C@H]12	23µM*	?	-14	-23%	?	-4%
CC(C)(C)c1cc(NC(=O)C2(C)CCN2C(=O)c2ccccc2CCc2ccccc2)no1 (configuration not stated)	21µM*	.	6	-30%	?	-4%
CC(C)(C)c1ccc(C(=O)NC(=S)NCc2cccnc2)cc1	18µM*	-1%	4	-13%	16µM*	-7%
Nc1cc(S(=O)(=O)N2CCOCC2)ccc1Oc1cccc(Br)c1	?	-1%	-61*	-29%	?	-12%
CCOC(=O)C1=NN(c2ccc(C)cc2)C2(S1)SC(C(C)=O)=C(C)N2c1ccccc1 (configuration not stated)	21µM*	0%	8	-17%	?	3%
COc1ccccc1CNc1ncncc1-c1ccccc1CN(C)C	?	.	.	.	-8%	.
CCCCn1c(O)c(N=NC(=O)c2ccco2)c2ccccc21	18µM*	-10%	-11	-18%	?	?
O=C(NN=C1CCCCCCC1)c1ccc2ccccc2n1	-20%	-2%	55	-5%	?	5%
CC(C)Cc1cc(C(=O)N2CCCC(CO)(Cc3ccc(F)cc3)C2)no1 (configuration not stated)	?	-3%	27	-10%	?	-14%
Cc1ccccc1N1CCN(C2CCCN(C(=O)c3cc[n+]([O-])cc3)C2)CC1 (configuration not stated)	20%	3%	-4	5%	0%	11%
CCN(CC(=O)Nc1cc(Cl)ccc1C)C(=O)c1ccc(N2CCCC2=O)cc1	-5%	4%	-13	6%	-12%	-19%
CN(C(=O)c1cccc(NC(=O)Cc2ccc(NC(=O)C3CCCN(C(=O)C4CCCC4)C3)cc2)c1)C1CCCC1 (configuration not stated)	?	-1%	5	10%	?	-1%
CCN(CC)S(=O)(=O)c1cc(NC(=O)Cc2n[nH]c(=O)c3ccccc23)ccc1C	13µM*	1%	-10	4%	?	-12%
CCCSCCCNC(=O)c1ccc(C)c(NC(=O)c2nsc3ccccc23)c1	?	.	.	-39%	?	?
SMILES	TDP1 cell noCPT	S-ASM inh	IL-1B inflam inh	HepG2 tox	TDP1 cell CPT	TGFb inhibitor
CN(C)c1ccc(-c2nc(NCc3cccnc3)c3ccccc3n2)cc1	4.1µM*	.	.	.	3.7µM*	.
N#Cc1cc(C#N)c(SCC(=O)N2CC(=O)Nc3ccccc32)nc1N	21µM*	-1%	-18	0%	21µM*	34%
Cc1ccc(-c2nnc(Nc3ccc(OCC(N)=O)cc3)c3ccccc23)cc1S(=O)(=O)N(C)C	?	.	.	-23%	?	-17%
CCCCN1C(=O)C(O)(CC(=O)c2ccc(C(C)(C)C)cc2)c2ccccc21 (configuration not stated)	15µM*	.	.	-99%	21µM*	?
COc1cc([N+](=O)[O-])ccc1NC(=O)Nc1nc2c(s1)CCCC2	-26%	-4%	-14	11%	-4%	5%
C[C@H](CO)N1C[C@H](C)[C@@H](CN(C)S(=O)(=O)c2ccccc2C#N)OCc2cnnn2CCCC1=O	?	.	36	5%	16%	5%
CCOC(=O)c1c(NC(=O)CSc2cn(CCNC(=O)c3ccc(OC)cc3)c3ccccc23)sc2c1CCC2	-29%	.	.	-13%	?	?
O=C(c1ccc(F)cc1)N1CCN(Cc2ccccc2)CC1	1%	12%	-22	0%	-9%	30%
CCOc1ccccc1NC(=O)Cn1c(=O)oc2cc(S(=O)(=O)NCc3ccccc3)ccc21	?	.	.	-8%	13µM*	0%
O=C(Nc1ccc(C(F)(F)F)cc1)c1cc(S(=O)(=O)NC2CCCCCC2)ccc1F	?	.	.	11µM*	21µM*	?
O=C(Nc1cccc(S(=O)(=O)NC2=NCCC2)c1)c1cc(=O)[nH]c2ccccc12	14%	8%	3	-4%	-6%	-9%
CCCC(O)(CCN1CCOCC1)c1ccc(Br)cc1 (configuration not stated)	?	0%	25	-12%	?	-12%
Cc1oc(-c2ccccc2NC(=O)c2ccccc2)nc1CNC(=O)c1c(-c2ccccc2)noc1C	-12%	.	.	.	0%[9.04 µM]	.
Cc1c(C(=O)N2CCC(Cc3ccccc3)CC2)sc2ncnc(NCc3ccccn3)c12	-29%	.	.	.	?	.
O=C(CC1(O)C(=O)N(Cc2ccccc2Cl)c2ccccc21)c1ccco1 (configuration not stated)	3.7µM*	-2%	35	-21%	3.3µM*	-20%
CC(=O)N1CCSc2ccc(S(=O)(=O)Nc3ccccc3C)cc21	-45%	-4%	-57*	-9%	?	-20%
CCOC(=O)CSC1=C(C#N)C(c2ccc(C)s2)CC(=O)N1 (configuration not stated)	3.3µM*	1%	-18	-31%	5.2µM*	?
